# Experimental data from PubChem BioAssay AID449739 (Vanderbilt High Throughput Screening Facility, 2010).
# The campaign covered roughly 100,000 compounds. About 4,200 (4.2%) were called active. What follows is part of a selection rich in actives, with near analogues and random picks from the rest. Values without a mark were called inactive.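 How the source made its calls: active means single-dose well whose peak fluorescence ratio is a statistical outlier from its plate by either plate-standardised score or position-corrected B-score; inactive means the rest.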
# Target: Voltage-dependent T-type calcium channel subunit alpha-1H (Homo sapiens) (UniProt O95180)
# Sequence (O95180 whole entry, looked up): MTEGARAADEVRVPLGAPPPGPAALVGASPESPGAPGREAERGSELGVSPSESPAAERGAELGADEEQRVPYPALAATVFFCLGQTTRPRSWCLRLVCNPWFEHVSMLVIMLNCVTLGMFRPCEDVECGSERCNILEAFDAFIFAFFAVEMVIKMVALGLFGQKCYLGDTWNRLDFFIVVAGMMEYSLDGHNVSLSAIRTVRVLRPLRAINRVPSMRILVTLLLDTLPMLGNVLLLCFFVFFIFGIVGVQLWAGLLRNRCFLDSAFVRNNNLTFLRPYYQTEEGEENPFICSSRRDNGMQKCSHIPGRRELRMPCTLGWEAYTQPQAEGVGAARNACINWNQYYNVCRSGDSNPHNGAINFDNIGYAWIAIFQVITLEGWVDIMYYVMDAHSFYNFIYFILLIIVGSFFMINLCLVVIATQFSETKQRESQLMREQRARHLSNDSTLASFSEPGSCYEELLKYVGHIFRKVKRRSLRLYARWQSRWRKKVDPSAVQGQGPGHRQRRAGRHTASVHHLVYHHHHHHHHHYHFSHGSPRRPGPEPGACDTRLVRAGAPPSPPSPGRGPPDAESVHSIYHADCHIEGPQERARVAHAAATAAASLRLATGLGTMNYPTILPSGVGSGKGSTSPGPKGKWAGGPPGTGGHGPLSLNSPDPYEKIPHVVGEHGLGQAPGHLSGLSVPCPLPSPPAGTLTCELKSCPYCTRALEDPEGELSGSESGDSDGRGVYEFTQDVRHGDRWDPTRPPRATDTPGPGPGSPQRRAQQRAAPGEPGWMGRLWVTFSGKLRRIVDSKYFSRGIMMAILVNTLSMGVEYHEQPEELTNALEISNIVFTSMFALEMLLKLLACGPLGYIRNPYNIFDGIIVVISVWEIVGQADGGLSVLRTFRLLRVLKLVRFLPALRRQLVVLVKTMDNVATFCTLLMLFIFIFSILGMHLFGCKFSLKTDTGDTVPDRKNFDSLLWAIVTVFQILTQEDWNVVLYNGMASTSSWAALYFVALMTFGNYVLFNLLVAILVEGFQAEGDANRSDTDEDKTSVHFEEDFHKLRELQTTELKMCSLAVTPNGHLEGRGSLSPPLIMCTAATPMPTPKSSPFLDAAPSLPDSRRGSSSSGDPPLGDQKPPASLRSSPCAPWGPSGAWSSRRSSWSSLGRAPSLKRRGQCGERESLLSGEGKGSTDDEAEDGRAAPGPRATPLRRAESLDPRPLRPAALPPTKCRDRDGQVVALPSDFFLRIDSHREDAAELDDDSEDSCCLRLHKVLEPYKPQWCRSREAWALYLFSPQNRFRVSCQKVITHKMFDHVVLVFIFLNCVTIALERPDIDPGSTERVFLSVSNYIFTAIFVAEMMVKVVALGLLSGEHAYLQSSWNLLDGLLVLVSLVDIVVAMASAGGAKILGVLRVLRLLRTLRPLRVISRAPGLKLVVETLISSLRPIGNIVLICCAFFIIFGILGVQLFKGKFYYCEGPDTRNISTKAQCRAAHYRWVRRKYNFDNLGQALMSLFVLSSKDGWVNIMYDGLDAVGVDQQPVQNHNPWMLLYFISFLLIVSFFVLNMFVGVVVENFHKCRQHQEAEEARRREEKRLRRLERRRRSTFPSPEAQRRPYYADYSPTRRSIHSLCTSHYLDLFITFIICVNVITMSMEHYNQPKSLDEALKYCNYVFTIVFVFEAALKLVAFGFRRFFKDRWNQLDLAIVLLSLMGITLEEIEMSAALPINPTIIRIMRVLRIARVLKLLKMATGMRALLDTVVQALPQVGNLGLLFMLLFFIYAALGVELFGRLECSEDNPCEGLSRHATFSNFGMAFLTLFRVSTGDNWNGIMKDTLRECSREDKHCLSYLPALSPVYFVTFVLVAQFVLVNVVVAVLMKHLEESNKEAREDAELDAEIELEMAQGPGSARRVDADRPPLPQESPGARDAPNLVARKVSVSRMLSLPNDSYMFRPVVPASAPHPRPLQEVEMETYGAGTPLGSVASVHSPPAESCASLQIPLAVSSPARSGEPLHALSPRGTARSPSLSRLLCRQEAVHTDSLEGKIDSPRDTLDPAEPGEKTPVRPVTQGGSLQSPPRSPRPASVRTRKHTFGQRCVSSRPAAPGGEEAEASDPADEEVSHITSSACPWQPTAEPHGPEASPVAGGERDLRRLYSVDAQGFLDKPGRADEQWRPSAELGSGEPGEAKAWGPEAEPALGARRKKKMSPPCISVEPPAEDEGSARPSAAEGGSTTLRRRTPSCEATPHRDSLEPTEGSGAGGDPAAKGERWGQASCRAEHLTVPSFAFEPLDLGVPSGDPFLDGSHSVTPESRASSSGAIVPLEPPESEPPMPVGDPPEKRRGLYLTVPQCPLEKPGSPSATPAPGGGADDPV
# Test: Cav3.2 calcium influx blockers – cell-based, Fluo-4 calcium fluorescence, FDSS, MLSMR library, primary screen (AID 449739)
# Conditions: Cav3.2-expressing cells, at 10 µM, active compounds read low
row,SMILES,B-score
1,O=C(NCc1ccccc1)C1=C[C@@H](c2ccccc2)C[C@@H](OCCCCO)O1,0.00916
2,N=c1c2c(-c3ccccc3)c(-c3ccccc3)oc2ncn1Cc1ccco1,-2.43
3,COc1ccc(Nc2nc(Cl)nc(NCc3ccco3)n2)cc1,-0.534
4,Cc1noc(C)c1S(=O)(=O)N(CC(=O)Nc1ccc2c(c1)OCCO2)c1ccc(C(C)C)cc1,-2.62
5,COc1ccc(C#Cc2c(-c3ccc(OC)cc3)oc3ccc(-c4ccc5c(c4)OCO5)cc23)cc1,-2.98
6,Cc1ccccc1-c1nc(CS(=O)(=O)CC(=O)N2CCc3ccccc3C2)c(C)o1,-4.63 (active)
7,O=C(NCc1ccco1)c1ccc(Cn2c(=O)c3sccc3n(Cc3ccc(F)cc3)c2=O)cc1,-3.42 (active)
8,CCOC(=O)N1CCN(C(=O)CN(c2ccc(C)c(C)c2)S(=O)(=O)c2ccccc2)CC1,-1.16
9,O=C(O)/C=C/C(=O)Nc1ccc(F)cc1F,0.769
10,CCCOc1ccc(N2C(=O)CC(N(CCc3ccc(S(N)(=O)=O)cc3)C(C)=O)C2=O)cc1 (stereo not given),-0.148
11,COc1ccc(COCCN2CCN(S(=O)(=O)c3ccccc3)CCC2=O)cc1,-0.361
12,CCN(CC)S(=O)(=O)c1ccc(NC(=O)CN(c2cccc(F)c2)S(C)(=O)=O)cc1,-6.56 (active)
13,CCC(=O)Nc1cccc(C2=NOC3(C2)C[C@@H](C(N)=O)N(C(=O)c2cc([N+](=O)[O-])cc([N+](=O)[O-])c2C)C3)c1 (stereo not given in full),0.296
14,Cc1c(NC(=O)CCCOc2ccccc2)cccc1[N+](=O)[O-],-0.161
15,Cc1occc1C(=O)NNC(=S)NCC(C)C,-0.334
16,O=C(CC(Cc1ccccc1)C(=O)O)NCCc1ccc2c(c1)OCO2 (stereo not given),-0.225
17,COc1ccc(NCc2nnc(SCc3ccccc3)n2-c2ccc(OC)cc2)cc1,-3.07
18,CC1(C)Cc2ccccc2-c2nc(CN3CCOCC3)[nH]c(=O)c21,-0.167
19,CCN(CC)C(=O)CC(c1ccc2c(c1)OCO2)c1c(OC)cc(OC)c2c(-c3ccccc3)cc(=O)oc12 (stereo not given),-1.45
20,Cc1ccc(Cl)cc1NC(=O)COC(=O)C1CCCCC1,-0.13
21,CCOc1cc(-c2noc(CCC(=O)N3CCOCC3)n2)ccc1OC,0.164
22,CC1Cc2ccccc2N1CC(=O)Nc1ccc2c(c1)OC(F)(F)O2 (stereo not given),-4.17 (active)
23,CCCc1[nH]nc2c1C(c1ccc(OC)c(Cn3nc(C)c(Br)c3C)c1)C(C#N)=C(N)O2 (stereo not given),-0.964

row,SMILES,B-score
1,CCC1(CC)C(=O)C2=C3C1[C@H](C(=O)OC)C=C(C(=O)OC)C[C@H]3[C@H]1C(=O)N(Cc3ccccc3)C(=O)[C@H]1[C@H]2C (stereo not given in full),0.691
2,O=C1N=C(N2CCCC2)S/C1=C\c1cccc(Br)c1,0.36
3,Cn1c(Cc2cccc3ccccc23)nnc1SCC(=O)N1CCN(c2cccc(Cl)c2)CC1,-6.61 (active)
4,O=C(c1ccccc1)c1cccn1CC(=O)N1CCN(c2ccc(F)cc2)CC1,-6.62 (active)
5,COc1ccccc1NC(=O)CC(NCCN(C)C)C(=O)O (stereo not given),-0.277
6,Cc1ccccc1NC(=S)Nc1cccc([N+](=O)[O-])c1,-0.107
7,CC(C)C[C@H](NC(=O)Nc1cccc(C(F)(F)F)c1)C(=O)O,0.25
8,O=C(NC1CC1)C1=C[C@H](c2c[nH]c3ccccc23)C[C@H](OCc2ccc(CO)cc2)O1,-0.0426
9,COc1ccccc1-c1nnc(SCC(=O)N2CC(C)CC(C)C2)o1 (stereo not given),0.0644
10,CCC(CC)C(=O)N1CC(=O)Nc2ccc(Br)cc2C1c1ccccc1 (stereo not given),-4.79 (active)
11,Cn1cc([N+](=O)[O-])c(C(=O)Nc2ccc3c(c2)OCCO3)n1,0.353
12,CCOc1ccc(N(CC(=O)OC)S(=O)(=O)c2c(C)noc2C)cc1,-5.9 (active)
13,C#CCNC(=O)C1=C[C@@H](c2ccccc2)[C@H](CCCO)[C@@H](OCC)O1,1.09
14,CCCC(=O)N1CCc2[nH]c3ccccc3c2C1,1.88
15,CC(C)(C)NC(=O)NC(=O)COC(=O)CCC1CCCCC1,-0.871
16,CS(=O)(=O)N1CCN(c2ccc(C(=O)NC3C4CC5CC(C4)CC3C5)cc2[N+](=O)[O-])CC1 (stereo not given),0.716
17,Cn1c(=O)n(C)c2cc(/C=N/NC(=O)c3cccc(Br)c3)ccc21,1.83
18,CCOc1ccc2c(c1)cc(CN(C(=O)CC)C1CCCCC1)c1nnnn12,-4.82 (active)
19,Cc1ccc(S(=O)(=O)NCC(=O)N2CCN(c3ccccn3)CC2)cc1,0.189
20,COC(=O)C1=C(C(=O)OC)[C@@H]2N(C)c3ccccc3[C@@]23C[C@@H](C(=O)OC)N(C(=O)c2ccco2)C3=N1,0.92
21,Cc1ccccc1NC(=O)c1ccccc1,0.346
22,Cc1ccc(-c2csc(NCCc3nc4cc(Cl)c(Cl)cc4n3CCOCCO)n2)cc1,-0.914
23,CCOC(=O)C1Cn2c(nc3c(c2=O)C(C)(CC)Cc2ccccc2-3)S1 (stereo not given),-9.41 (active)

row,SMILES,B-score
1,Cc1nn(C(=O)c2ccoc2C)c(N)c1-c1ccccc1,-1.25
2,CC(C)c1ccc(C(=O)NCCCc2ccccc2)cc1,-4.2 (active)
3,O=c1c(-c2ccccc2)coc2cc(O)ccc12,1.09
4,COC(=O)CN(c1nc(C)c(Cl)c(OC)n1)S(=O)(=O)c1ccc(C)cc1,-3.54 (active)
5,O=C(CN1CCN(CC(=O)Nc2ccc3c(c2)OCO3)CC1)Nc1ccc(F)cc1,2.27
6,CC(Oc1ccc2ccccc2c1)C(=O)NNC(=S)NC(=O)c1ccco1 (stereo not given),-7.25 (active)
7,COc1ccc(NS(=O)(=O)c2ccc(NC(=S)NC(=O)CC(C)C)cc2)cc1,-2.74
8,CC1(OC(=O)C2CCCC2)C(=O)C=C2C=C(c3ccc(C#N)cc3)OC=C2C1=O (stereo not given),-0.314
9,C#CCOCCOCCOCCNc1nc(N2CCN(C(=O)C([C@@H](C)CC)n3cc(C(N)COC(=O)C(F)(F)F)nn3)CC2)nc(N2CCN(C(=O)[C@H](Cc3ccc(O)cc3)n3cc(C(N)[C@H](C)CC)nn3)CC2)n1 (stereo not given in full),0.00651
10,O=C(NCC1CCCO1)/C(=C\c1ccco1)NC(=O)c1ccccc1 (stereo not given),0.14
11,COC(C[C@@H]1O[C@@H]1C(=O)[C@@H](C)OCc1ccccc1)OC,0.0102
12,COC(=O)CN(C(=S)Nc1ccc(Cl)cc1)C1CC(=O)N(c2ccc(OC)cc2)C1=O (stereo not given),-0.0552
13,COc1cc(/C=N/O)cc(Br)c1OS(=O)(=O)c1ccc(C)cc1,-2.65
14,CCCCc1nc2ccccc2c(=O)n1NC(=O)c1c(O)c2cccc3c2n(c1=O)CC3,-7.27 (active)
15,O=C1c2ccccc2NC(c2ccc(-c3cccc(Cl)c3)o2)N1O (stereo not given),-6.09 (active)
16,C=C1CCN([C@@H](Cc2ccccc2)C(=O)N2CCOCC2)S(=O)(=O)c2ccccc21,0.119
17,CN1CCN(S(=O)(=O)c2ccc(N3CCN(S(=O)(=O)c4cccs4)CC3)nc2)CC1,1.73
18,Cc1cn(C)c(=O)n(C)c1=O,0.776
19,COc1cccc(CNc2nc3nc4c(c(=O)n3[nH]2)CCC4)c1,-0.11
20,COc1ccc(-c2nc3c(s2)CCc2onc(-c4ccc(Br)cc4)c2-3)cc1,0.734
21,Cc1ccc(Cn2c(NC(=O)c3ccco3)nc3ccccc32)cc1,1.58
22,COc1ccc(CCNC(=O)C2CCN(c3nn4c(=O)cc(C)nc4s3)CC2)cc1OC,0.351
23,C/C(=N/NC(=O)c1ccc(NC(=O)c2ccc(F)cc2)cc1)c1ccccc1,0.425

row,SMILES,B-score
1,CC(=O)C1=C(C)NC(C)=C(C(C)=O)C1c1cn(-c2ccccc2)nc1-c1cccs1,-3.89 (active)
2,CCCOc1ccc(NC(=O)C2CCCNC2=O)cc1 (stereo not given),-0.159
3,O=C(CSc1nnc(-c2cccs2)n1-c1ccccc1)NCc1ccco1,0.148
4,COc1ccc(OC)c(/C=N/NC(=O)CSc2nnc(C)n2-c2ccccc2)c1,2
5,CCCCOC(=O)Cn1c(=O)n(CC(=O)OCCCC)c2cc(C)ccc21,-8.75 (active)
6,COc1cccc(N2CC(C(=O)Nc3c(C)cccc3C)CC2=O)c1 (stereo not given),0.386
7,CC(=O)N[C@H]1[C@H]([C@H](O)[C@H](O)CO)OC(C(=O)O)=C[C@@H]1O,0.744
8,CCOc1ccccc1Nc1nnc(SCc2ccc(C(=O)OC)o2)s1,-3.2
9,COc1cccc(/C=N/NC(=O)C(=O)N2CCCC2)c1,1.2
10,COc1ccc(-c2n[nH]c(C)c2-c2ccc(OC)c(OC)c2)c(O)c1,-1.02
11,CC1Cc2ccccc2N1C(=O)Cn1cnc2ccccc2c1=O (stereo not given),0.0523
12,COC(=O)C(CC(=O)Nc1cc(C)ccc1C)Nc1ccccc1OC (stereo not given),-0.376
13,COc1ccc(Cl)cc1NC(=O)c1oc(C)nc1C,-0.339
14,O=C(NC1CCCCC1)N1CCc2[nH]c3ccccc3c2C1,-0.408
15,Cc1ccc(Cn2c(C)nc3c(c2=O)c2nc4ccccc4nc2n3Cc2ccco2)cc1,-6.69 (active)
16,COC(C[C@H](O)CC(=O)COCc1ccccc1)OC,0.759
17,COc1ccc(C[C@H]2CN3C(=NC[C@H]3C)N2CCNC(=O)CCC2CCCCC2)cc1,-0.267
18,COC(=O)COc1cccc2c(=O)n(CC(=O)NCCc3ccc(OC)c(OC)c3)ccc12,1.52
19,CC1C/C(=N/NC(=O)c2cccs2)CC(C)(C)C1 (stereo not given),0.092
20,CC1Cc2ccccc2N1C(=O)CSc1nc2ccccc2o1 (stereo not given),-4.15 (active)
21,C=C(C)Cn1c(SCC(=O)NCc2ccco2)nc2sc3c(c2c1=O)CCC3,-0.92
